Test results: PubChem BioAssay (Tox21)
Several values for one entry are separate records, joined by “and”; a condition that tells them apart may be missing. Equal values may be shown once. Records with an inconclusive call do not appear. Activity calls are given as the source filed them. Unless noted, the call rests on the fitted dose curve; in most records, active means well fitted curve in the direction sought with a large enough effect in the repeat runs; inconclusive means weak or mixed curves; inactive means no such curve, though single readings can be large; an effect the other way counts as inactive or inconclusive.

Columns and labels:
[1] = qHTS assay to identify aromatase inhibitors - cell viability counter screen (AID 743084);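 further: cells stimulated with testosterone during compound exposure; nearly all actives have a fitted effect of over 55% in size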; further: potency means the concentration at half of the fitted maximal effect
[2] = target: Aryl hydrocarbon receptor (Homo sapiens) (UniProt P35869); experiment: qHTS assay to identify small molecule that activate the aryl hydrocarbon receptor (AhR) signaling pathway (AID 743085); further: nearly all actives have a fitted effect of over 15% in size; further: potency means the concentration at half of the fitted maximal effect;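 on activation: HG2L7.5c1 human HepG2 liver cells with stably integrated DRE-driven firefly reporter; series mostly up to about 70 µM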
Chain of Aryl hydrocarbon receptor (Homo sapiens) (P35869 whole entry, looked up): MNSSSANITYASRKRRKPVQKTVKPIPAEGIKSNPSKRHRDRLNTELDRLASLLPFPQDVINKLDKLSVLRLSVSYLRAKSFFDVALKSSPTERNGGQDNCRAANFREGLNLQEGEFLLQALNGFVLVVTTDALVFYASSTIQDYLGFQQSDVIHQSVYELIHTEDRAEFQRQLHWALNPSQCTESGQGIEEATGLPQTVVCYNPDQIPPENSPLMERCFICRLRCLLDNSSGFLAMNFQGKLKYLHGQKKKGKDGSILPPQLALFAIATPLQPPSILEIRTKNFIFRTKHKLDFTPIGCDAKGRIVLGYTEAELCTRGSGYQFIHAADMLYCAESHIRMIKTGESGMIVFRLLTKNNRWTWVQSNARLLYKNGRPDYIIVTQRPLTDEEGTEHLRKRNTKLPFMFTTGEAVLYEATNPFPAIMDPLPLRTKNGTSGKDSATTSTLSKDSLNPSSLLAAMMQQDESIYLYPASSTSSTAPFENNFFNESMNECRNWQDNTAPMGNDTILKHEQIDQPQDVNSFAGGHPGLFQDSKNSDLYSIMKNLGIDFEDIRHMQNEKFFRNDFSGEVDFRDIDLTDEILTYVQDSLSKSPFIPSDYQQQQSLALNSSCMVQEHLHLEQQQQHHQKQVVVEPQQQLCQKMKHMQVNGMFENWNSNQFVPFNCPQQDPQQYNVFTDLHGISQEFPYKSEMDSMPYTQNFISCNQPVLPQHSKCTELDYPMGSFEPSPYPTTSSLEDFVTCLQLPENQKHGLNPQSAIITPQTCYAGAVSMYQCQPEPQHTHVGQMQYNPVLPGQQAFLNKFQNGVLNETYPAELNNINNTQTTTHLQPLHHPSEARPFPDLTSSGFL
In short: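 HepG2 cells (HG2L7.5c1) stably carrying a firefly luciferase reporter driven by 20 dioxin responsive elements were exposed to compound for 24 h at 37C after a 5 h settling period; luminescence rise (ONE-Glo) indicated activation.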

[3] = target: Peroxisome proliferator-activated receptor gamma (Homo sapiens) (UniProt P37231); experiment: qHTS assay to identify small molecule agonists of the peroxisome proliferator-activated receptor gamma (PPARg) signaling pathway (AID 743094; active means well fitted activation curve with a large enough effect in the signal ratio in the repeat runs, not every such curve was filed as active; the % refers to the signal ratio)
Chain of Peroxisome proliferator-activated receptor gamma (Homo sapiens) (P37231 whole entry, looked up): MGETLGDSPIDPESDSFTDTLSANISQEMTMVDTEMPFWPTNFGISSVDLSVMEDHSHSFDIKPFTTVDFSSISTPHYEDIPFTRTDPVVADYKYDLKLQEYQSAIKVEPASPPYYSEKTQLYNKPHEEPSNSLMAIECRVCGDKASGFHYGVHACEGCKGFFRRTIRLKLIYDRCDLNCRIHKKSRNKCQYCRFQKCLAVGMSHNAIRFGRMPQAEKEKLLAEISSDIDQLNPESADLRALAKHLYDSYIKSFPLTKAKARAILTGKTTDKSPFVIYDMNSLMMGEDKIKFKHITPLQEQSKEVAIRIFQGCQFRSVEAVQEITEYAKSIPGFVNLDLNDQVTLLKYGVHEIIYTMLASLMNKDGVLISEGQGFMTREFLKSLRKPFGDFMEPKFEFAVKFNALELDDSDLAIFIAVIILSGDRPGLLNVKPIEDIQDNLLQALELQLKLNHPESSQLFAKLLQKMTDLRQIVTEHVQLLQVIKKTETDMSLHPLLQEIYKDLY
In short: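 Beta-lactamase FRET fluorescence was the read-out after a 1 h room-temperature substrate step, following 17 h compound treatment at 37C of HEK293H cells expressing a UAS-driven bla reporter responsive to PPARg.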

[4] = target: Peroxisome proliferator-activated receptor gamma (Homo sapiens) (UniProt P37231); experiment: qHTS assay to identify small molecule antagonists of the peroxisome proliferator-activated receptor gamma (PPARg) signaling pathway (AID 743191; calls by dose curve; further: series mostly up to about 63 µM; nearly all actives have a fitted effect of over 30% in size)
In short: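 GeneBLAzer PPARg UAS-bla HEK293H cells, 5 h post-plating, exposed to compounds 17 h at 37C. LiveBLAzer B/G FRET substrate added for 1 h at room temperature; beta-lactamase reporter read by fluorescence intensity.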

[5] = qHTS assay to identify small molecule antagonists of the peroxisome proliferator-activated receptor gamma (PPARg) signaling pathway - cell viability counter screen (AID 743194); further: nearly all actives have a fitted effect of over 55% in size
In short: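 Cytotoxicity counter screen in PPARg-bla HEK293H cells, same wells as reporter assay. Compounds plus 50 nM rosiglitazone (final) for 17 h at 37 C, then viability read by CellTiter-Glo luminescence.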

[6] = qHTS assay for small molecule agonists of the antioxidant response element (ARE) signaling pathway (AID 743202; active means well fitted activation curve with a large enough effect in the signal ratio in the repeat runs, not every such curve was filed as active; the % refers to the signal ratio; further: potency means the concentration at half of the fitted maximal effect)
In short: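 Agonist mode reporter screen: HepG2 cells with ARE-controlled beta-lactamase are incubated with test compounds for 16 h at 37 C, and beta-lactamase activity is measured as fluorescence of cleaved B/G FRET substrate.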

[7] = qHTS assay for small molecule agonists of the antioxidant response element (ARE) signaling pathway - cell viability counter screen (AID 743203; calls by dose curve; further: nearly all actives have a fitted effect of over 55% in size; further: potency means the concentration at half of the fitted maximal effect)
In short: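 HepG2 cells carrying ARE-driven beta-lactamase; 2,000 cells/well; 5 hrs plating; compound pinned from DMSO; 16 hrs 37C/5% CO2; CellTiter-Glo added; 30 min RT; luminescence.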

[8] = qHTS assay for small molecule activators of the heat shock response signaling pathway - cell viability counter screen (AID 743209); further: nearly all actives have a fitted effect of over 50% in size
In short: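 Luminescence from CellTiter-Glo, added after the beta-lactamase FRET read, gave the viability signal. Cells were HSE-bla HeLa treated with DMSO-dissolved compounds for 5 h at 37 C following overnight plating.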

[9] = qHTS assay for small molecule activators of the heat shock response signaling pathway (AID 743210; active means well fitted activation curve with a large enough effect in the signal ratio in the repeat runs, with a control signal flat, not every such curve was filed as active; the % refers to the signal ratio;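 further: HeLa cells with beta-lactamase reporter driven by heat shock elements; series mostly up to about 63 µM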)
In short: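 Quantitative high-throughput format using an engineered HeLa line in which heat shock response elements drive beta-lactamase; after 5 h with compound, cells received a B/G FRET substrate and fluorescence was read.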

[10] = qHTS assay to identify small molecule agonists of the peroxisome proliferator-activated receptor delta (PPARd) signaling pathway - cell viability counter screen (AID 743211); further: nearly all actives have a fitted effect of over 55% in size; further: potency means the concentration at half of the fitted maximal effect
In short: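 PPARd-bla HEK293H cells (UAS-beta-lactamase reporter) were treated with compounds for 17 h at 37 C. Viability was then read in the same wells by CellTiter-Glo luminescence after 30 min at room temperature.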

[11] = target: Peroxisome proliferator-activated receptor delta (Homo sapiens) (UniProt Q03181); experiment: qHTS assay to identify small molecule agonists of the peroxisome proliferator-activated receptor delta (PPARd) signaling pathway (AID 743212; calls by dose curve)
Chain of Peroxisome proliferator-activated receptor delta (Homo sapiens) (Q03181 whole entry, looked up): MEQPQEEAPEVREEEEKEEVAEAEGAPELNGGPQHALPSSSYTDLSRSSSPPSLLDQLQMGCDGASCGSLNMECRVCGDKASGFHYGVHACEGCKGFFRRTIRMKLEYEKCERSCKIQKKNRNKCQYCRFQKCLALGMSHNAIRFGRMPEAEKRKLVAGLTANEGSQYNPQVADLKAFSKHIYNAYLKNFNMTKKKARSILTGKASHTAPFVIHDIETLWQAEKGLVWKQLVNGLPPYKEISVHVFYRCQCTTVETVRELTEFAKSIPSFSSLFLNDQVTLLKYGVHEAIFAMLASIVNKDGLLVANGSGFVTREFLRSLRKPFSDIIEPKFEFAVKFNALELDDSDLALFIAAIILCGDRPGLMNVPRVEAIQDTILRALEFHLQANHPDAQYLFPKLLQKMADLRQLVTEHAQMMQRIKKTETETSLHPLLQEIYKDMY
In short: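 Quantitative high-throughput agonist screen in a HEK293H beta-lactamase reporter line under UAS control. Compounds in DMSO, at 37 C. Fluorescence read after 2 h with FRET substrate at room temperature.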

[12] = qHTS assay to identify small molecule antagonists of the peroxisome proliferator-activated receptor delta (PPARd) signaling pathway - cell viability counter screen (AID 743213); further: nearly all actives have a fitted effect of over 50% in size; further: potency means the concentration at half of the fitted maximal effect
In short: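 Same-well viability: cells pre-incubated 5 h, dosed with compound plus 300 nM L165041, kept 17 h at 37 C, FRET substrate 2 h RT, then CellTiter-Glo 30 min RT and luminescence.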

[13] = qHTS assay to identify small molecule agonists of the farnesoid-X-receptor (FXR) signaling pathway - cell viability counter screen (AID 743218); further: nearly all actives have a fitted effect of over 45% in size; further: potency means the concentration at half of the fitted maximal effect
In short: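 HEK 293T FXR-bla cells; 5 h pre-incubation, 16 h compound exposure at 37 C; LiveBLAzer substrate 2 h RT, then CellTiter-Glo 30 min RT, luminescence.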

[14] = qHTS assay to identify small molecule antagonists of the farnesoid-X-receptor (FXR) signaling pathway - cell viability counter screen (AID 743221; active means well fitted cell-killing curve with a large enough effect in the repeat runs, not every such curve was filed as active; further: nearly all actives have a fitted effect of over 50% in size; further: potency means the concentration at half of the fitted maximal effect)
In short: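 FXR-UAS-bla HEK 293T cells were treated with test compounds plus chenodeoxycholic acid (50 uM final) for 16 h at 37 C. Cell viability in the same wells was then read as CellTiter-Glo luminescence after 30 min at room temperature.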

[15] = target: Vitamin D3 receptor (Homo sapiens) (UniProt P11473); experiment: qHTS assay to identify small molecule agonists of the vitamin D receptor (VDR) signaling pathway (AID 743222; calls by dose curve)
Chain of Vitamin D3 receptor (Homo sapiens) (P11473 whole entry, looked up): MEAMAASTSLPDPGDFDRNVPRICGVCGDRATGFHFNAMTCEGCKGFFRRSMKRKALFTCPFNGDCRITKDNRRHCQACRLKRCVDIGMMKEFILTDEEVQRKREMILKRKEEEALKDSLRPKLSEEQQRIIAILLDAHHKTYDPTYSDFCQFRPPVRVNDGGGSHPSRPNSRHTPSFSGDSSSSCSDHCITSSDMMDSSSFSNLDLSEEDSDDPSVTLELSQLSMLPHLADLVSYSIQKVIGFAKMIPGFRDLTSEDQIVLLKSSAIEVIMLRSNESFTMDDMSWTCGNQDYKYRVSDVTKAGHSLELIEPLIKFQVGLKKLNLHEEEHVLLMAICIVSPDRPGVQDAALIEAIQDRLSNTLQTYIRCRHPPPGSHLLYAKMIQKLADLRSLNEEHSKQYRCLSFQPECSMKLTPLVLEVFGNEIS
In short: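 VDR-bla cells, 2,000/well; 4 h preincubation 37C; cpd (DMSO) 16 h; LiveBLAzer B/G substrate 2 h RT; fluorescence intensity read.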

[16] = target: Vitamin D3 receptor (Homo sapiens) (UniProt P11473); experiment: qHTS assay to identify small molecule antagonists of the vitamin D receptor (VDR) signaling pathway (AID 743223; active means well fitted inhibition curve with a large enough effect in the signal ratio in the repeat runs, not every such curve was filed as active; the % refers to the signal ratio)
In short: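 VDR-bla cells were plated, incubated 4 h at 37C, then given compound and 1alpha,25-dihydroxyvitamin D3 (3 nM final). After 16 h at 37C, LiveBLAzer B/G FRET substrate was added for 2 h at room temperature and fluorescence read.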

[17] = qHTS assay to identify small molecule that activate the aryl hydrocarbon receptor (AhR) signaling pathway - cell viability counter screen (AID 743086); further: nearly all actives have a fitted effect of over 45% in size; further: potency means the concentration at half of the fitted maximal effect
In short: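 HepG2-AhR-luc (HG2L7.5c1) cells, 4000/well, treated 24 h at 37 C with compound; viability measured as CellTiter-Fluor fluorescence after 30 min in the same wells as the luciferase read.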

[18] = target: Peroxisome proliferator-activated receptor delta (Homo sapiens) (UniProt Q03181); experiment: qHTS assay to identify small molecule antagonists of the peroxisome proliferator-activated receptor delta (PPARd) signaling pathway (AID 743215; active means well fitted inhibition curve with a large enough effect in the signal ratio in the repeat runs, not every such curve was filed as active; the % refers to the signal ratio;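 further: cells stimulated with agonist L165041 at 300 nM final during compound exposure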; further: potency means the concentration at half of the fitted maximal effect)
In short: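 Read-out is beta-lactamase FRET fluorescence, measured 2 h after substrate addition at room temperature. Beforehand, UAS-bla HEK293H cells carrying the PPARd reporter were exposed to compounds with L165041 at 300 nM final for 17 h at 37 C.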

[19] = target: Bile acid receptor (Homo sapiens) (UniProt Q96RI1); experiment: qHTS assay to identify small molecule antagonists of the farnesoid-X-receptor (FXR) signaling pathway (AID 743217; active means well fitted inhibition curve with a large enough effect in the signal ratio in the repeat runs, not every such curve was filed as active; the % refers to the signal ratio)
Chain of Bile acid receptor (Homo sapiens) (Q96RI1 whole entry, looked up): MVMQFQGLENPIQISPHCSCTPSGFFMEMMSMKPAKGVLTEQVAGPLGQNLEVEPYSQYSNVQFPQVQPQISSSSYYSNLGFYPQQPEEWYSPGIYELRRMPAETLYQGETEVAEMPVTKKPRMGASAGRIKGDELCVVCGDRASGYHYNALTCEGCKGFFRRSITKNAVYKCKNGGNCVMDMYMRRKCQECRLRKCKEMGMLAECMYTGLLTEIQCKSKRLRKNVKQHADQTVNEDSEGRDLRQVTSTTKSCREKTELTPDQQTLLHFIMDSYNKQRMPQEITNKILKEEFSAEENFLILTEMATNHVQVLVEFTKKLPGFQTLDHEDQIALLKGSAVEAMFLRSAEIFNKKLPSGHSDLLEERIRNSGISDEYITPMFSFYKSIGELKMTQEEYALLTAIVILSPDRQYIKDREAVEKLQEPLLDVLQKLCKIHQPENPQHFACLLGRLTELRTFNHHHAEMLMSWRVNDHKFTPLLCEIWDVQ
In short: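 HEK 293T FXR-UAS-bla, 5000 cells/well; compound + CDCA 50 uM final; 16 h, 37 °C; B/G FRET substrate 2 h RT; fluorescence.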

[20] = target: Bile acid receptor (Homo sapiens) (UniProt Q96RI1); experiment: qHTS assay to identify small molecule agonists of the farnesoid-X-receptor (FXR) signaling pathway (AID 743220; active means well fitted activation curve with a large enough effect in the signal ratio in the repeat runs, not every such curve was filed as active; the % refers to the signal ratio)
In short: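 Beta-lactamase reporter under UAS control in GeneBLAzer FXR HEK 293T cells (5000/well) measured with LiveBLAzer FRET substrate after 2 h at room temperature. Compound exposure lasted 16 h at 37C.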

Measured: Potency

Nc1nc2c(ncn2COC(CO)CO)c(=O)[nH]1
inactive: [1] | [2] | [3] | [4] | [5] | [6] | [7] | [8] | [9] | [10] | [11] | [12] | [13] | [14] | [15] | [16]

CC/C=C\CC/C=C/CO
inactive: [1] | [2] | [17] | [3] | [5] | [7] | [8] | [10] | [11] | [12] | [13] | [14]

CCc1ccc(O)c(OC)c1
inactive: [1] | [2] | [3] | [4] | [5] | [6] | [7] | [8] | [9] | [10] | [12] | [18] | [19] | [13] | [20] | [14]

CC1=CC(C)C(C=O)CC1 (stereo not given)
inactive: [1] | [2] | [3] | [4] | [5] | [6] | [7] | [8] | [9] | [10] | [11] | [12] | [13] | [14] | [15]

CC(C)OC(=O)c1ccccc1
inactive: [1] | [2] | [17] | [5] | [6] | [7] | [8] | [9] | [10] | [11] | [12] | [13] | [14] | [15]

CN(C)CCCN1c2ccccc2CCc2ccc(Cl)cc21
active: [1] 48.6 µM | [17] 27.3 µM | [7] 43.3 µM | [10] 38.9 µM and 29.8 µM | [12] 21.9 µM and 13.3 µM | [13] 24.5 µM | [14] 49 µM
inactive: [2] | [6] | [8] | [9] | [15]

Cc1ccc(=O)n(-c2ccccc2)c1
inactive: [1] | [2] | [3] | [4] | [5] | [6] | [7] | [8] | [9] | [10] | [12] | [13] | [14] | [15] | [16]

O=C1CCCCCCCCCCCN1
inactive: [1] | [2] | [17] | [5] | [6] | [7] | [8] | [9] | [10] | [11] | [12] | [18] | [14] | [15] | [16]

CC(=O)Nc1ccc(S(N)(=O)=O)cc1
inactive: [1] | [2] | [3] | [4] | [5] | [6] | [7] | [8] | [9] | [10] | [11] | [19] | [13] | [20] | [14] | [15]

Cc1ccc(Cl)cc1Cl
inactive: [1] | [2] | [17] | [5] | [6] | [7] | [8] | [9] | [10] | [12] | [13] | [14] | [15] | [16]

NC(=O)COCCN1CCN(C(c2ccccc2)c2ccc(Cl)cc2)CC1 (stereo not given)
inactive: [1] | [2] | [3] | [4] | [5] | [6] | [7] | [8] | [9] | [10] | [11] | [18] | [13] | [14] | [16]

COC(=O)c1ccc(C)cc1C1=NC(C)(C(C)C)C(=O)N1 (stereo not given)
inactive: [1] | [2] | [3] | [4] | [5] | [6] | [7] | [8] | [9] | [10] | [11] | [12] | [18] | [13] | [14] | [15]

NS(=O)(=O)c1ccccc1Cl
inactive: [1] | [2] | [17] | [3] | [6] | [7] | [8] | [9] | [11] | [12] | [18] | [14] | [15]

CN1CC(=O)NC1=N
inactive: [1] | [2] | [17] | [5] | [6] | [8] | [9] | [10] | [11] | [12] | [18] | [19] | [13] | [20] | [14] | [15] | [16]

CC(C)(c1ccc(O)cc1)c1ccc(O)cc1
active: [2] 32.2 µM | [6] 27 µM and 17.5 µM | [18] 24.3 µM
inactive: [1] | [17] | [5] | [7] | [8] | [9] | [10] | [11] | [14]

CCN(Cc1ccncc1)C(=O)C(CO)c1ccccc1 (stereo not given)
inactive: [1] | [2] | [17] | [5] | [7] | [8] | [10] | [12] | [14] | [15] | [16]

COC(=O)NN
inactive: [1] | [2] | [3] | [4] | [5] | [6] | [7] | [8] | [9] | [10] | [11] | [19] | [20] | [14] | [15] | [16]
